ChEMBL document CHEMBL1157539, “Thousands of chemical starting points for antimalarial lead identification” (Nature, 2010)

Assays:
Format in all cases: functional
Plasmodium falciparum [1] = assay: GSK_TCMDC: Inhibition of Plasmodium falciparum 3D7 in whole red blood cells, using parasite LDH activity as an index of growth. Test compounds present at 2uM
Plasmodium falciparum [2] = assay: GSK_TCMDC: Inhibition of Plasmodium falciparum Dd2 in whole red blood cells, using parasite LDH activity as an index of growth. Test compounds present at 2uM
HepG2 = assay: GSK_TCMDC: Percent inhibition of human HepG2 cell line. Test compounds present at 10uM.

SMILES	Inhibition (Plasmodium falciparum [1]) [%]	Inhibition (Plasmodium falciparum [2]) [%]	Inhibition (HepG2) [%]
CCCc1ccccc1OCC(O)CN(C1CCCC1)C1CCCC1.Cl (stereo not drawn)	97	97	49
Cc1onc(-c2ccccc2Cl)c1C(=O)Nc1cc(Cl)c(Cl)cc1Cl	90	57	3
CCCCCCNc1c2ccccc2nc2ccccc12.Cl	97	32	24
CCCCc1ccc(S(=O)(=O)Nc2ccc3c(c2)CCN(Cc2c[nH]c4cnccc24)CC3)cc1.O=C(O)C(F)(F)F	99	12	41
COc1cc(NC(=O)N2CCOC(CCN3CCC4(CCc5ccccc54)CC3)(c3ccc(Cl)c(Cl)c3)C2)cc(OC)c1 (stereo not drawn)	87	50	29
CN1CCCC1CCCOC(=O)c1ccc(N)cc1 (stereo not drawn)	100	2	8
CCc1cn2c3c(cc(C(=O)N[C@@H](Cc4ccccc4)[C@H](O)CNC(C)(C)CCCC(C)C)cc13)N(C)S(=O)(=O)C2.O=CO	98	98	71
CCc1cn2c3c(cc(C(=O)N[C@@H](Cc4ccccc4)[C@H](O)CNC(C)(C)c4cccc(OC)c4)cc13)N(C)S(=O)(=O)C2.O=CO	98	99	27
CCCCC(O)c1cc(O)c2c(c1)OC(C)(C)CC2C1=CCN(Cc2ccc3ccccc3c2)CC1 (stereo not drawn)	100	97	7
Cl.N=c1c2c(n(Cc3ccccc3)c3c1CCC3)CCCC2	86	39	4
CCOc1ccc(-c2nonc2NC(=O)c2ccco2)cc1OCC	97	77	3
